Measurements as given in PubChem BioAssay (NCI).
This is part of a sample that, as a whole, favours compounds with a hit. Of some 83,000 tested, about 20% had one in any assay.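 The test compound was applied at a single concentration to cells in 96-well plates for 48 hours, and percent growth was recorded.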 The source made the active and inactive calls. *1 amine or outer side, *2 acyl side, *3 side chain or, on linkers, in order; H or OH if unused. Where a SMILES comes first, the peptide text is derived from it. Bridges are numbered along the chain shown (N, C = ends). Roman numbers before positions name the chains, in order. [ ]: non-standard residue; d: D form. Actinocin(1to9) = Cc1c2oc3c(C)ccc(C(=O)[*:2])c3nc-2c(C(=O)[*:1])c(N)c1=O; NMeV = CN[CH](C(=O)O)C(C)C; Sar = CNCC(=O)O

System: NCI-H322M lung
Assay: NCI-60 one-dose screen, 48 h (100 = growth as untreated, 0 = no growth, -100 = all killed)
Conditions: 10 µM unless noted
Description: Growth inhibition of the NCI-H322M human Non-Small Cell Lung tumor cell line is measured as a screen for anti-cancer activity. Cells are grown in 96 well plates and exposed to the test compound for 48 hours. Compounds are tested at a single concentration, which is 10^-5 M for most compounds. The reported endpoint is percent growth (GI% or GIPRCNT), where numbers from 0 - 100% represent growth inhibition, and numbers from -100% - 0 represent cell death. For example, a value of 40 represents 60% growth inhibition. A value of 0 means no net growth occurred over the course of the experiment. A value of -40 indicates 40% of cells at the beginning of the experiment died by the end of the experiment. A value of -100 means all cells are dead at the end of the experiment.
NCI-60 Human Tumor Cell Lines Screen was performed using the standard one-dose NCI protocol, which is described in more detail at https://dtp.cancer.gov/discovery_development/nci-60/default.htm.
Compounds with GIPRCNT values below 10 were considered active. Activity score was based on GIPRCNT using the following formula: […]
Score is 0 for GIPRCNT values of 100 or above, 50 for GIPRCNT values of 0, and 100 for GIPRCNT values of -100.

| SMILES | growth |
| --- | --- |
| S=C1SCN(Cc2cccs2)CN1Cc1cccs1 | 99.4% (inactive) |
| O=C(c1ccccc1)C(Br)[N+](=O)[O-] (stereo not given) | 101% (inactive) |
| Oc1c(C(Nc2ccccc2)c2ccccc2)ccc2cccnc12 (stereo not given) | 46.4% (inactive) |
| CC/C(=C(/CC)c1ccc(O)cc1)c1ccc(O)cc1 | 77.6% (inactive) |
| C=C(C(N)=O)C(N)C(=O)O (stereo not given) | 100% (inactive) |
| O=C1c2ccccc2Cc2cccc(Cl)c21 | 85.4% (inactive) |
| CCN(CC)CC(O)CNc1ccc(NCC2CO2)c2c1C(=O)c1ccccc1C2=O (stereo not given) | -16.7% (active) |
| O=S(=O)(O)c1cnccn1 | 101% (inactive) |
| CC(O)C(O)C(O)C(O)C(O)C(=O)NNc1ccccc1 (stereo not given) | 76.1% (inactive) |
| CC(C)=CCCC(C)C1=C(O)C(=O)C(C)=CC1=O (stereo not given) | 112% (inactive) |
| CCC(C)C1NC(=O)C(NC(=O)c2c3nc4c(C(=O)NC5C(=O)NC(C(C)CC)C(=O)N6CCCC6C(=O)N(C)CC(=O)N(C)C(C(C)C)C(=O)OC5C)ccc(C)c4oc-3c(C)c(=O)c2N)C(C)OC(=O)C(C(C)C)N(C)C(=O)CN(C)C(=O)C2CCCN2C1=O (stereo not given) (I: TIP[Sar][NMeV] / II: TIP[Sar][NMeV]; ester I:1-I:C, II:1-II:C; linker I:N-II:N via Actinocin(1to9); configuration not given here) | -2.5% (active) |
| Fc1ccc(NCCS)cc1 | 103% (inactive) |
| Nc1ccc(C(=O)/C=C/c2ccccc2)cc1 | 90.8% (inactive) |
| O=C1C=CC(=O)N1c1ccc(O)cc1 | 105% (inactive) |
| O=C1C=CC(=O)N1c1ccccc1 | 110% (inactive) |
| CCc1oc2ccccc2c1C(=O)c1cc(Br)c(O)c(Br)c1 | 118% (inactive) |
| O=C1/C(=C\c2ccc([N+](=O)[O-])cc2)CS(=O)(=O)C/C1=C/c1ccc([N+](=O)[O-])cc1 | -93.7% (active) |
| O=[N+]([O-])c1ccc(Oc2ccccc2Cl)c([N+](=O)[O-])c1 | 97.8% (inactive) |
| Cc1onc(-c2ccccc2)c1C(=O)N/N=C/c1cc(Cl)cc(Cl)c1O | 16% (inactive) |
| Cc1ccccc1NC(=O)Cc1csc2[n+]1C(=O)/C(=C/c1ccc([N+](=O)[O-])cc1)S2 | 103% (inactive) |

| SMILES | growth |
| --- | --- |
| OC(c1cc2ccc(C(F)(F)F)cc2c2cc(C(F)(F)F)ccc12)C1CCCCN1 (stereo not given) | -91.5% (active) |
| C1=C(c2ccccc2)c2ccccc2C1 | 78.4% (inactive) |
| CC1(C)CCCC2=C1C(=O)N(SC(Cl)(Cl)Cl)C2=O | 101% (inactive) |
| CN1CCC(c2ccccc2)(c2ccccc2)C(=O)C1 | 87.6% (inactive) |
| CCCOS(=O)(=O)c1ccccc1 | 102% (inactive) |
| O=C(C[P+](c1ccccc1)(c1ccccc1)c1ccccc1)c1ccccc1 | 92.2% (inactive) |
| Oc1c(Cl)cc(Cl)cc1C(c1cc(Cl)cc(Cl)c1O)C(Cl)(Cl)Cl | -21.8% (active) |
| O=[N+]([O-])c1ccc(C2N(Cc3ccc(Cl)cc3)CCN2Cc2ccc(Cl)cc2)cc1 | 75.5% (inactive) |
| COc1cc(/C=C2\SC(=S)N(/C=C/c3nc4ccccc4[nH]c3=O)C2=O)cc(OC)c1OC | 89.1% (inactive) |
| O=C(c1ccccc1)C(Br)C(Br)c1ccccc1 (stereo not given) | 121% (inactive) |
| Cc1cc2nc(CC(=O)c3ccncc3)c(=O)[nH]c2cc1C | 95.9% (inactive) |
| O=C1C(=O)c2cccnc2-c2ncccc21 | 20.5% (inactive) |
| COc1ccc(C(Cn2ccnc2)Sc2ccc(Cl)c(Cl)c2)cc1 (stereo not given) | 91.3% (inactive) |
| O=C1/C(=C/c2ccccn2)CCc2ccccc21 | 113% (inactive) |
| CCCN(CCC)C(=O)c1ccc(C)cc1 | 111% (inactive) |
| COc1cc(OC)c(/C=C/c2c3ccccc3cc[n+]2C)c(OC)c1 | 32.9% (inactive) |
| Nc1nc2ncc(CNc3ccc(C(=O)NC(CCC(=O)NC(CCC(=O)NC(CCC(=O)NC(CCC(=O)NC(CCC(=O)O)C(=O)O)C(=O)O)C(=O)O)C(=O)O)C(=O)O)cc3)nc2c(=O)[nH]1 (stereo not given) | 97.5% (inactive) |
| Nc1nc(-c2ccccc2)nc(N)c1N=O | 100% (inactive) |
| Nc1ccc(-c2ccc(N)c(S(=O)(=O)O)c2)cc1S(=O)(=O)O | 116% (inactive) |
| CCOC(=O)C1=NN(c2ccccc2)C(=O)/C1=C\N1C(=O)/C(=C/c2cccc(O)c2)SC1=S | 98.9% (inactive) |
